Only some compounds are listed: those with a hit (about 6.7% of all), similar ones and a draw of the others.
T cruzi growth-1: blocks T. cruzi growth in NIH3T3 culture; T. cruzi beta-gal in NIH3T3, GalScreen luminescence, 90 h; inhibition, % at 8.34 µM; 77,000 tested, 5.9% active;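 active means mean inhibition above about 93%, with at least 55% of replicates each passing it, limit read from the data, passing the limit was not always enough; inconclusive means only one of those two conditions holds; inactive means neither condition holds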
C diff HTS: inhibitors of Clostridium difficile growth; Clostridium difficile clinical isolate growth, OD600, 24 h; hits give low values; 86,000 tested, 0.25% active; growth activity, negative = inhibition, % at 16 µg/mL (by protocol);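 active means mean growth activity at or below -80% and every replicate also at or below -80%; inconclusive means mean at or below -80% but some replicate above -80%; inactive means mean growth activity above -80%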;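 further: 0% = DMSO wells and -100% = levofloxacin 16 µg/mL wells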
Pf Dd2 growth: blocks growth of Plasmodium falciparum Dd2 parasites; P. falciparum Dd2 growth, SYBR Green, 72 h; hits give low values; AID 1159554; 94,000 tested, 2.3% active; activity change, % at 10 µM; in the data active means activity change below about -80%; inconclusive means no clear call, values can overlap the other calls
T cruzi growth-2: inhibitors of T. cruzi proliferation. shares compounds with T cruzi growth-1. T. cruzi beta-gal in NIH3T3, GalScreen luminescence, 90 h. inhibition, % at 8.35 µM. 5,600 tested, 72% active. AID 651739;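 active means mean replicate inhibition above about 95% and at least 55% of replicates individually reaching it, limit read from the data; inconclusive means only one of the two criteria is met; inactive means neither criterion is met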
T cruzi growth-3: Trypanosoma cruzi proliferation inhibition. AID 651740. shares compounds with T cruzi growth-1. 5,600 tested, 21% active. T. cruzi beta-gal in NIH3T3, GalScreen luminescence, 90 h. inhibition, % at 2.09 µM;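 active means mean inhibition above about 95%, with at least 55% of replicates also reaching it, limit read from the data; inconclusive means meets just one of the two conditions; inactive means meets neither condition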;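 further: plate controls were neutral control median for no effect and positive control median for full effect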
NIH3T3 tox: cytotoxicity in mouse NIH/3T3 fibroblasts | cytotoxicity (signal decrease), % at 8.35 µM | shares compounds with T cruzi growth-1 | NIH/3T3 viability, CellTiter-Glo ATP luminescence, 90 h | 5,600 tested, 14% active | AID 651742;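 active means mean signal decrease across replicates above about 35% based on untreated-well scatter, with enough replicates individually passing, limit read from the data; inconclusive means no rule stated though some were filed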;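 further: 0% = median of neutral control wells and 100% = median of positive control wells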
3T3 cytotox 2: NIH/3T3 (mouse) viability loss. NIH/3T3 viability, CellTiter-Glo ATP luminescence, 90 h. 5,600 tested, 56% active. AID 651744. inhibition, % at 24.9 µM. shares compounds with T cruzi growth-1;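 active means mean loss of cell viability signal at or above a set limit, and enough replicates individually reaching it; inconclusive means meets only the mean limit or only the replicate share; inactive means meets neither condition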;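 further: 0% = median of neutral control wells and 100% = median of positive control wells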
Numbers without * were called inactive; ? = inconclusive; / = not tested or not shown; ! = a repeat was not active.

SMILES | T cruzi growth-1 | C diff HTS | Pf Dd2 growth | T cruzi growth-2 | T cruzi growth-3 | NIH3T3 tox | 3T3 cytotox 2
COc1ccccc1NC(=O)N1CCCCN2[C@@H](CO)[C@@H](c3ccc(-c4ccc(C)cc4)cc3)[C@@H]2C1 | 94 | 52 | -62 | / | / | / | /
C[C@H](CO)N1C[C@H](C)[C@@H](CN(C)Cc2ccccc2)Oc2cc(-c3cncnc3)ccc2S1(=O)=O | 113* | -4 | -6 | 92 | ? | 38* | 70*
O=C(Nc1ccccc1)N1CCCCN2[C@H](CO)[C@H](c3ccc(-c4ccccc4F)cc3)[C@H]2C1 | 95 | 60 | -33 | / | / | / | /
COc1ccc(CN(C)C[C@@H]2Oc3c(NC(=O)c4ccncc4)cccc3C(=O)N([C@@H](C)CO)C[C@H]2C)cc1 | 105* | -1 | 0 | 86 | 80 | 22 | 26*
CC(C)NC(=O)N1CCCCN2[C@H](CO)[C@H](c3ccc(C#CC4CC4)cc3)[C@@H]2C1 | 30 | -12 | 32 | / | / | / | /
COc1ccc(S(=O)(=O)Nc2ccc3c(c2)C(=O)N([C@@H](C)CO)C[C@@H](C)[C@H](CN(C)C(=O)Nc2cccc4ccccc24)OCCCC[C@H](C)O3)cc1 | 61 | -7 | -71 | / | / | / | /
O=C(c1ccc(F)cc1)N1CC[C@@H]2[C@H](CO)Nc3ccc(C#Cc4ccc(F)cc4)cc3[C@@H]21 | 28 | 8 | -57 | / | / | / | /
C[C@@H]1CN([C@@H](C)CO)S(=O)(=O)c2ccc(C3=CCCCC3)cc2O[C@H]1CN(C)Cc1ccncc1 | 114* | -2 | -62 | 95* | 107* | 46* | 95*
Cc1ccccc1S(=O)(=O)N1CC[C@@H]2[C@@H](CO)Nc3ccc(-c4ccccc4F)cc3[C@@H]21 | 119* | 7 | -13 | 102* | 85 | 39* | 104*
CC(C)NC(=O)N(C)C[C@@H]1OCCCC[C@H](C)Oc2ccc(NS(=O)(=O)c3cccs3)cc2C(=O)N([C@H](C)CO)C[C@@H]1C | -5 | 8 | / | / | / | / | /
COc1ccc(S(=O)(=O)N(C)C[C@@H]2Oc3c(NC(=O)c4nc5ccccc5s4)cccc3C(=O)N([C@H](C)CO)C[C@@H]2C)cc1 | 112* | 3 | -41 | 99* | 111* | 38* | 51*
O=C(CC1CC1)N1CC2(C1)[C@H](c1ccccc1)[C@@H](CO)N2Cc1ccc(F)cc1 | / | -3 | -66 | / | / | / | /
C[C@@H]1CCCCO[C@@H](CN(C)C(=O)Nc2cccc3ccccc23)[C@@H](C)CN([C@@H](C)CO)C(=O)c2cc(NC(=O)C3CCCCC3)ccc2O1 | ? | 18 | -90* | 110* | 69 | -5 | 0
COc1ccccc1NC(=O)N[C@H]1CC[C@@H](CCn2cc(-c3ccccc3OC)nn2)O[C@@H]1CO | 137* | -5 | -22 | 47 | 40 | -2 | 23
O=C(Cc1ccccc1)N1CC2(C1)[C@H](c1ccccc1)[C@H](CO)N2C(=O)c1cccnc1 | / | 4 | 1 | / | / | / | /
COc1ccc(-c2ccc([C@@H]3[C@H]4CN(C(=O)C5CCCC5)CC(=O)N4[C@H]3CO)cc2)cc1 | / | -4 | -66 | / | / | / | /
O=C(C[C@@H]1CC[C@@H]2[C@H](COC[C@@H](O)CN2Cc2nccs2)O1)NCc1ccc(Cl)cc1 | -2 | / | 1 | / | / | / | /
Cc1noc(C)c1S(=O)(=O)Nc1ccc2c(c1)C(=O)N([C@H](C)CO)C[C@@H](C)[C@H](CN(C)Cc1ccc(C(=O)O)cc1)OCCCC[C@@H](C)O2 | 43 | 5 | 20 | / | / | / | /
CC(C)c1ccc(NC(=O)C[C@H]2CC[C@H]3[C@@H](COc4ccc(NC(=O)Nc5ccc(F)c(F)c5)cc4C(=O)N3C)O2)cc1 | 100* | 15 | 5 | 103* | 78 | 21 | ?
CC(C)NC(=O)N1CCCCN2[C@@H](CO)[C@H](c3ccc(C#Cc4ccccc4)cc3)[C@@H]2C1 | 106* | 26 | -23 | 108* | 78 | 27 | 105*
Cc1ccccc1S(=O)(=O)N1CCCCN2[C@@H](CO)[C@@H](c3ccc(-c4cncnc4)cc3)[C@@H]2C1 | 72 | -1 | -52 | / | / | / | /
O=C(c1cnccn1)N1CC(=O)N2[C@H](CO)[C@@H](c3ccc(C#CCc4ccccc4)cc3)[C@@H]2C1 | / | -13 | -72 | / | / | / | /
C[C@@H]1CN([C@@H](C)CO)S(=O)(=O)c2ccc(C3=CCCC3)cc2O[C@H]1CN(C)C(=O)Cc1ccncc1 | 98* | -1 | -66 | 80 | 15 | -7 | 23
Cc1ccc(S(=O)(=O)N(C)C[C@H]2OCCCC[C@@H](C)Oc3ccc(NC(=O)CCC(F)(F)F)cc3C(=O)N([C@H](C)CO)C[C@H]2C)cc1 | / | / | -50 | / | / | / | /
C[C@H](CO)N1C[C@H](C)[C@H](CN(C)Cc2cccc(F)c2)Oc2ncc(C#CCc3ccccc3)cc2C1=O | -74 | / | -16 | / | / | / | /
SMILES | T cruzi growth-1 | C diff HTS | Pf Dd2 growth | T cruzi growth-2 | T cruzi growth-3 | NIH3T3 tox | 3T3 cytotox 2
CO[C@@H]1CN(C)C(=O)c2cc(NC(=O)CC(F)(F)F)ccc2OC[C@H](C)NC[C@@H]1C | / | 2 | 44 | / | / | / | /
COc1ccc(NC(=O)Nc2ccc3c(c2)C(=O)N([C@H](C)CO)C[C@H](C)[C@@H](CN(C)Cc2ccc4c(c2)OCO4)OCCCC[C@@H](C)O3)cc1 | 54 | 9 | -65 | / | / | / | /
C[C@@H]1CN([C@@H](C)CO)S(=O)(=O)c2ccc(-c3ccccc3)cc2O[C@@H]1CN(C)Cc1ccncc1 | 31 | / | -24 | / | / | / | /
O=C(NC[C@@H]1N[C@@H](CO)[C@H]1c1ccc(-c2ccccc2F)cc1)c1ccccc1 | 109* | 27 | -12 | 107* | 34 | 5 | 104*
COc1ccc(C#Cc2ccc3c(c2)[C@@H]2[C@@H](CCN2C(C)=O)[C@@H](CO)N3)cc1 | 23 | -15 | -5 | / | / | / | /
CC(C)C#Cc1ccc2c(c1)O[C@@H](CN(C)Cc1ccccc1)[C@H](C)CN([C@H](C)CO)S2(=O)=O | 93 | 11 | -66 | / | / | / | /
CN1C(=O)c2cc(NC(=O)c3cccc(F)c3)ccc2OC[C@H]2O[C@@H](CC(=O)N3CCc4ccccc4C3)CC[C@H]21 | 104* | -7 | -2 | 97* | 26 | 24 | 38*
O=C(NCC1CCCCC1)[C@H]1[C@H](CO)[C@H]2Cn3c(cccc3=O)[C@H]2N1Cc1ccccn1 | 62 | -5 | 7 | / | / | / | /

Source: PubChem BioAssay
